Inconclusive results are not listed. Entries that show only a call come without a potency. Calls of active or inactive are those of the source. The call rests on the fitted dose curve; in most records, active means well fitted inhibition curve with a large enough effect; inconclusive means small, poorly fitted or top-dose-only effect; inactive means no such curve, though single readings can be large or run the other way.
Assay: qHTS to identify inhibitors of the type 1 interferon - major histocompatibility complex class I in skeletal muscle: tertiary screen by RT-qPCR
Conditions: C25cl48 human myoblasts, IFN-beta, HLA-B RT-qPCR, 24 h; series mostly up to 49.8 µM
From the text: Assay Submitter (PI): Travis B. Kinder Ph.D. & James Inglese Ph.D. Assay Development and Screening Technology Laboratory (ADST) National Center for Advancing Translational Sciences (NCATS), Rockville, MD National Institute of Health (NIH), Bethesda, Maryland Idiopathic inflammatory myopathies, collectively referred to as myositis, are a group of rare autoimmune diseases characterized by skeletal muscle inflammation, weakness, and usually accompanied by systemic pathologies of the skin, lungs, or vasculature. Current immunosuppressive therapies and glucocorticoids are often not curative and are accompanied by harsh side effects, especially in children with juvenile myositis. We initiated a drug repurposing and development program to identify more targeted, less toxic therapeutics to treat myositis. Although its cause is not known, muscle from a subset of patients have an abundance of the inflammatory type 1 interferon (IFN) and a down-stream product major histocompatibility complex class I (MHC class I), which are both thought to contribute to damage and weakness. We conducted quantitative high throughput screening (qHTS) on 6,576 compounds (4,679 unique) through a series of cell-based assays to identify those that inhibit the IFN-stimulated expression of MHC class I in muscle precursor cells (myoblasts). The compound identification and evaluation strategy utilized a primary screen with reporter-tagged MHC class I in genome-engineered myoblasts, ATP content counter screen for viability, HLA-ABC immunofluorescence secondary screen, and HLA-B RT-qPCR tertiary screen. To determine if active compounds identified by qHTS in HLA-B HiBit reporter cells, and confirmed by HLA-ABC immunofluorescence, can inhibit the transcription of HLA-B mRNA, compounds were assayed by RT-qPCR. Briefly, 62 compounds identified from primary, counter, and secondary screening as inhibitory with minimal cytotoxicity were dispensed into 384-well plates using acoustic dispensing in a 6-point, 1:7 titration with a high final concentration of 10 uM. Normal immortalized human myoblasts C25cl48 were added to the plate with 4.0 ng/ml human IFN-beta for 24 hours, and cells were harvested and assayed by the Cells-to-Ct kit with TaqMan assays (Thermo Fisher).
PROTOCOL TABLE (as described by Inglese et al., 2007) SEQUENCE No. (e.g., 1, 2, 3, etc.); […] (e.g., Cells, Incubation, Reagent, etc.); VALUE; DESCRIPTION 0; Compounds; 150 nl; Follow-up compounds dispensed at 150 nl/well with Labcyte Echo 655 acoustic dispenser into one Corning white/clear bottom, high base TC 384-well plates (3765) 1a; Cells; 30 uL; Using a p200 manual pipette, seed 780 cells/well into 1 plate in 30 ul/well of iHSKM growth medium without dexamethasone into columns wells A1-A6. […]

| SMILES | Potency |
| --- | --- |
| C[C@@H]1O[C@@H](O[C@H]2C[C@@H](O)[C@]3(CO)[C@H]4[C@H](O)C[C@]5(C)[C@@H](C6=CC(=O)OC6)CC[C@]5(O)[C@@H]4CC[C@]3(O)C2)[C@H](O)[C@H](O)[C@H]1O | inactive |
| CC(C)[C@]12O[C@H]1[C@@H]1O[C@@]13[C@@]1(C)CCC4=C(COC4=O)[C@@H]1C[C@@H]1O[C@@]13C2=O | inactive |
| C[C@@H]1O[C@@H](O[C@@H]2C=C3CC[C@@H]4[C@H](CC[C@]5(C)[C@@H](c6ccc(=O)oc6)CC[C@]45O)[C@@]3(C)CC2)[C@H](O)[C@H](O)[C@H]1O | inactive |
| COc1cccc2c1C(=O)c1c(O)c3c(c(O)c1C2=O)C[C@@](O)(C(=O)CO)CC3OC1CC(N2CCOC(OC)C2)C(O)C(C)O1 (stereo not given in full) | 92.4 nM (active) |
| Cc1[nH]nc2ccc(-c3cncc(OC[C@@H](N)Cc4c[nH]c5ccccc45)c3)cc12 | 207 nM (active) |

— PubChem BioAssay AID1347415 (National Center for Advancing Translational Sciences (NCATS), 2020)
